Source: the supplement of paper PMC10720658
± gives the standard deviation of the averaged measurements.

Test system: AEK1 (Tb927.3.2440)
Assay: percent reduction in TR-FRET probe signal relative to DMSO control; higher = stronger displacement of ATP-site probe (binding)
Conditions: 1 µM; incubation time 1 h

Compound | percent reduction in TR-FRET probe signal [%]
COc1cc2ncc(-c3ccccc3)nc2cc1OC [Tyrphostin AG 1296] | -3.11 ± 5.3
Cc1[nH]c(/C=C2\C(=O)Nc3ccccc32)c(C)c1CCC(=O)O [TSU-68 (SU6668, Orantinib)] | 1.55 ± 4
O=C(Cc1ccc(-c2ccc(OCCN3CCOCC3)cc2)cn1)NCc1ccccc1 | -1.26 ± 9
Cc1[nH]c(/C=C2\C(=O)Nc3ccc(S(=O)(=O)Cc4c(Cl)cccc4Cl)cc32)c(C)c1C(=O)N1CCC[C@@H]1CN1CCCC1 | -5.64 ± 15
CCc1cnn2c(NCc3ccc[n+]([O-])c3)cc(N3CCCC[C@H]3CCO)nc12 | -4.69 ± 4.1
Cc1nc(Nc2cnn(C3CCNCC3)c2)nc2c1N(C)C(=O)c1cc3ccccc3cc1N2C | -10.5 ± 7.1
O=C(Nc1nc2cccc(-c3ccc(CN4CCS(=O)(=O)CC4)cc3)n2n1)C1CC1 [Filgotinib (GLPG0634)] | 9.11 ± 14
Cl.O=C1NCCc2[nH]c(-c3ccncc3)cc21 | 11.4 ± 8.5
CCc1cc(Nc2nccc(-c3c(-c4ccc(OC)c(C(=O)Nc5c(F)cccc5F)c4)nc4ccccn34)n2)c(OC)cc1N1CCC(N2CCN(S(C)(=O)=O)CC2)CC1 | -12.2 ± 12
Cc1cc(Nc2cc(N3CCN(C)CC3)nc(/C=C/c3ccccc3)n2)n[nH]1 | 20.9 ± 12
C[C@H]1[C@H](C)CC[C@]2(C(=O)O)CC[C@]3(C)C(=CC[C@@H]4[C@@]5(C)C[C@@H](O)[C@H](O)[C@@](C)(CO)[C@@H]5CC[C@]43C)[C@H]12 [Asiatic Acid] | -8.28 ± 13
CNC(=O)c1cc(Oc2ccc(NC(=O)Nc3ccc(Cl)c(C(F)(F)F)c3)cc2)ccn1.Cc1ccc(S(=O)(=O)O)cc1 [Sorafenib Tosylate] | 17 ± 12
Cc1cnc(NC(=O)Nc2cc(Br)c(C)cc2OC[C@@H]2CNCCO2)cn1 | 9.29 ± 6.3
CN(C)Cc1cccc(N/C(=C2\C(=O)Nc3cc(C(=O)N(C)C)ccc32)c2ccccc2)c1 | -0.927 ± 9.6
COC(=O)Nc1ccc(-c2nc(N3CCOCC3)c3cnn(C4CCN(C(=O)OC)CC4)c3n2)cc1 | -6.41 ± 11
COc1ccc(-c2ccc3ncc4c(c3c2)n(-c2ccc(N3CCNCC3)c(C(F)(F)F)c2)c(=O)n4C)cn1.O=C(O)/C=C\C(=O)O | -5.09 ± 8.7
O=c1sn(-c2cccc3ccccc23)c(=O)n1Cc1ccccc1 [Tideglusib] | -35 ± 6.7
Cl.NC(=O)c1cnc(N[C@@H]2CCCC[C@@H]2N)nc1Nc1cccc(-n2nccn2)c1 | -0.93 ± 1.4
COc1cc2ncnc(Nc3ccc(Cl)cc3F)c2cc1OC | 4.47 ± 2.8
CC(C)[C@H](CO)Nc1nc(Nc2cccc(Cl)c2)c2ncn(C(C)C)c2n1 [Purvalanol A] | 4.44 ± 18
O=C(NC[C@H](O)CO)c1ccncc1Nc1ccc(I)cc1F | 8.42 ± 5
Cn1c(=O)c(F)c(Nc2ccc(I)cc2F)c2c(=O)n(C[C@@H](O)CO)cnc21 | 10.1 ± 14
C=CC(=O)Nc1cccc(Nc2nc(Nc3ccc(OCCOC)cc3)ncc2F)c1 | -0.667 ± 7.7
Cc1cc(NC(=O)c2cccc(NC(=O)/C=C/CN(C)C)c2)ccc1Nc1nccc(-c2cccnc2)n1 | -7.17 ± 15
Nc1nccc(Oc2ccc(NC(=O)c3c[nH]cc(-c4ccc(F)cc4)c3=O)cc2F)c1Cl | 24.6 ± 15
